Bioassay records from PubChem.
Pf growth 96h: Primary qHTS for delayed death inhibitors of the malarial parasite plastid, 96 hour incubation | Potency, µM (doses to about 28.7 µM), for inactives: top-dose activity change, negative = inhibition, actives largely listed as inhibitors | P. falciparum luciferase reporter growth, 96 h | hit rate 6.9% among 320,000 | AID 504834, 2011; also: % is scaled to controls: 0 for no effect and ±100 for the full control effect
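Cell-based qHTS: luciferase-tagged P. falciparum in erythrocytes (2% hematocrit, 0.05% parasitemia final) incubated with compounds for 96 hours, 37 C, 5% CO2; luciferase detection reagent then added and luminescence measured.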
Sm TGR inh: qHTS Assay for the Inhibitors of Schistosoma Mansoni Peroxiredoxins. Schistosoma mansoni thioredoxin glutathione reductase (TGR), Q962Y6. purified TGR, DTNB reduction, TNB absorbance 405 nm. Potency, µM (titrated, usually from 114 µM), for the others: at the highest dose activity change, negative = inhibition, actives largely listed as inhibitors. hit rate 3% among 360,000; also: % is scaled to controls: 0 for no effect and ±100 for the full control effect; nearly all actives have a fitted effect of over 60% in size
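First, TGR (20 nM dispensed) and NADPH were mixed with compound. Second, a 15 min room-temperature incubation followed. Third, further NADPH and then DTNB were added to start the reaction. Finally, TNB absorbance was monitored kinetically.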
SARS PLpro yeast: qHTS of Yeast-based Assay for SARS-CoV PLP; S. cerevisiae expressing SARS-CoV PLpro, growth rescue; Potency, µM (top dose mostly 32.9 µM), for inactives: at the top dose activity, positive = growth rescue, usual class: activators; hit rate 0.19% among 330,000; calls by dose curve; also: 0% is about no effect; nearly all actives have a fitted effect of over 55% in size
Pf growth 48h: Primary qHTS for delayed death inhibitors of the malarial parasite plastid, 48 hour incubation; P. falciparum luciferase growth in erythrocytes, 48 h; Potency, µM (doses to about 28.7 µM), without a hit: at the top dose activity change, negative = inhibition, usual class: inhibitors; hit rate 5.9% among 310,000; AID 504832, 2011; also: % is scaled to controls: 0 for no effect and ±100 for the full control effect
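Firefly luciferase activity from engineered P. falciparum reports growth; inhibitors lower the luminescent signal. Cultures contained 2% hematocrit erythrocytes at 0.1% final parasitemia.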
AmpC inh detg: qHTS Inhibitors of AmpC Beta-Lactamase (assay with detergent) | P00811 | AmpC hydrolysis of nitrocefin, absorbance 480 nm, 0.01% Triton | Potency, µM (doses to about 114 µM), for inactives: at the top dose activity change, negative = inhibition, most hits filed as inhibitors | hit rate 0.041% among 370,000;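 also: 0% = no-compound wells and -100% = no-enzyme wells; nearly all actives have a fitted effect of over 25% in size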
Target sequence (P00811 whole entry, looked up): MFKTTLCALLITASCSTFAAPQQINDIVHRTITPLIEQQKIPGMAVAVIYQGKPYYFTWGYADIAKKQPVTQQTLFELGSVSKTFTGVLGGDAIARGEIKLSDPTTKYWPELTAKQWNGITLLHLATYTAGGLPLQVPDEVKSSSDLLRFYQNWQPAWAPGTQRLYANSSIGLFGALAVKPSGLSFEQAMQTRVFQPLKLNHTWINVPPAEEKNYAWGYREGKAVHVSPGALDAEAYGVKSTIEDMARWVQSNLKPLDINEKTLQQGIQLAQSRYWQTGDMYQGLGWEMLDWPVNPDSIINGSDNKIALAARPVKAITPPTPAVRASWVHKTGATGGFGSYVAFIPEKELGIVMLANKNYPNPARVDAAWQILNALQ
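AmpC (5.3 nM in the dispensed reagent) in 20 mM phosphate pH 7.0 with 0.01% (detergent screen) or 0.0001% Triton X-100 was preincubated with compounds for 15 min at room temperature. Nitrocefin was then added from an 800 uM solution, and hydrolysis was followed at 480 nm.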
AmpC inh no detg: qHTS Inhibitors of AmpC Beta-Lactamase (assay without detergent). AmpC nitrocefin hydrolysis, absorbance 480 nm, 0.0001% Triton. AID 485341, 2010. Potency, µM (series often up to 57.1 µM), for the others: at the highest dose activity change, negative = inhibition, actives largely listed as inhibitors. P00811. hit rate 0.52% among 330,000;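 also: plate controls were no compound for no effect and no enzyme for full effect; nearly all actives have a fitted effect of over 20% in size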
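AmpC (5.3 nM in the dispensed reagent) in 20 mM phosphate pH 7.0 with 0.01% (detergent screen) or 0.0001% Triton X-100 was preincubated with compounds for 15 min at room temperature. Nitrocefin was then added from an 800 uM solution, and hydrolysis was followed at 480 nm.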
The depositor's hits bear a star; ? = inconclusive; nt = no result given; [ ] = another dose, or the depositor's remark. The list is not random: actives were taken first. Their share in the collection is about 12%. Unless noted, calls follow the shape of the dose curve; as a rule, active = well fitted curve in the direction sought with a large enough effect; inconclusive = small, poorly fitted or top-dose-only effect, or another doubt; inactive = no such curve, though single readings can be large; an effect the other way counts as inactive or inconclusive. Potency is read from the fitted curve at half-maximal effect.

SMILES | Pf growth 96h | Sm TGR inh | SARS PLpro yeast | Pf growth 48h | AmpC inh detg | AmpC inh no detg
CC(C)NC(=O)C1(O)c2ccccc2NC(=O)N1c1ccc(Cl)c(Cl)c1 (configuration not stated) | 10.4µM* | 1.3% | -0.2% | -9.9% | 1.4% | -31.9%
O=[N+]([O-])c1cccc(N2Cc3ccccc3C2)c1 | 61.4% | -11.9% | -0.4% | 46.7% | 1.0% | -32.8%
CCN(CC)S(=O)(=O)c1cccc(NC(=O)CNc2cccc(S(=O)(=O)N3CCCC3)c2)c1 | ? | 1.3% | -3.7% | ? | 0.0% | 28.2µM*
COc1ccc(/C=N/Nc2cc(C)nc(NS(=O)(=O)c3ccc(C)cc3)n2)cc1 | 17.5% | 2.5% | 7.3% | 17.5% | 0.2% | -26.1%
Cc1ccc(-n2nnnc2CNC(=O)C(C)(C)C)cc1C | nt | 1.5% | nt | nt | 23.2% | nt
CCCc1cc(NCC2CCCO2)n2c(nc3ccccc32)c1C#N (configuration not stated) | nt | -1.6% | -3.4% | 5.22µM* | -1.9% | 11.4%
O=C(N/N=C\c1cc(Br)ccc1O)c1ccc(S(=O)(=O)N2CCCCC2)cc1 | -10.5% | 0.3% | ? | 5.22µM* | ? | -13.3%
COc1ccc(OC)c(C(=O)C2COC(=O)C2)c1 (configuration not stated) | 49.2% | 0.8% | 0.9% | 10.4µM* | ? | -9.8%
O=C(CC1C(=O)NCCN1Cc1ccoc1)NCCc1ccc(Cl)cc1 (configuration not stated) | ? | ? | 0.3% | 19.1% | -0.7% | 37.8%
CCOC(=O)c1c(NC(=O)c2cnn3c2NC(c2cccc(OC)c2)CC3C(F)(F)F)sc2c1CCCC2 (configuration not stated) | -26.3% | -17.5% | -15.7% | ? | 0.0% | -1.6%
CC(=O)N1[C@H](Cc2ccccc2)C=C[C@]1(C)C(=O)NCCc1c[nH]c2ccccc12 | ? | -0.7% | -4.1% | -12.2% | ? | 145.1%
Cc1ccc(S(=O)(=O)NCC(C)NS(=O)(=O)c2ccc(C)cc2)cc1 (configuration not stated) | 2.5% | -1.9% | 4.2% | 4.1% | -1.2% | -28.1%
CN(C(=O)c1cccs1)c1ccc(OCC(=O)Nc2ccc(C(=O)O)cc2)cc1 | 9.9% | -10.4% | -0.3% | -7.8% | 1.0% | -4.8%
CC(C)c1ccc(NCCC(=O)c2cccs2)cc1 | 22.5% | 3.16µM* | 7.7% | 45.5% | -14.9% | -33.7%
N#CC(C#N)=C1C=CC=CN1/C(=C\c1ccccc1Cl)C(=O)c1ccccc1 | -0.7% | 0.282µM* | -131.5% | -11.4% | -0.6% | -2.6%
O=C(c1cccc(NS(=O)(=O)c2ccccc2)c1)N1CCCC1 | 11.7% | -5.2% | 2.1% | 2.8% | 5.2% | -0.2%
Cc1ccc2oc(=O)c3cnn(CC(=O)N(C)c4ccc(F)cc4)c3c2c1 | nt | -1.9% | nt | nt | 3.0% | nt
COCc1cc(Sc2cccc(Cl)c2Cl)nc(-c2ccccc2)n1 | 11.7µM* | 17.7% | -14.3% | ? | -14.9% | -11.4%
CN1CCN(c2nc3ccccn3c(=O)c2C=O)CC1 | 11.7% | 0.0% | -4.8% | 0.0% | ? | -8.8%
Cc1cc(C)c(NC(=O)/C(=C/c2ccco2)c2ccccc2)c(C)c1 | ? | 25.1µM* | 7.1% | nt | -7.8% | -21.7%
O=C1C=C(NCc2ccc(Cl)cc2)CCC1 | -79.7% | 9.6% | -12.5% | 8.0% | 6.0% | -14.7%
CCn1c2ccccc2c2cc(NC(=O)C(C)OC(=O)c3ccc(NC(=O)CC#N)cc3)ccc21 (configuration not stated) | ? | -9.0% | 0.0% | 11.7µM* | -5.7% | -36.2%
O=C(CC(c1ccccc1)c1cc(Br)ccc1O)N1CCCCC1 (configuration not stated) | ? | -1.2% | -2.1% | 13.1µM* | 1.2% | -22.9%
O=C(Nc1ccc(C(=O)O)cc1)/C(=C\c1ccco1)NC(=O)c1ccccc1Cl | 3.1% | -23.8% | 28.5% | 3.5% | -5.0% | -24.1%
COc1cc(CN2CC(=O)N(c3ccc(C)cc3)C2=S)cc(OC)c1OC | -13.6% | -7.4% | -3.3% | 0.828µM* | -12.3% | 43.9%
SMILES | Pf growth 96h | Sm TGR inh | SARS PLpro yeast | Pf growth 48h | AmpC inh detg | AmpC inh no detg
Cc1nc2cc(-c3ccsc3-n3c(C)ccc3C)[nH]n2c(=O)c1Cl | 14.7µM* | -26.5% | -2.0% | nt | -1.4% | -50.1%
COc1cc2c(cc1NC(=O)C(C)N1CCN(S(=O)(=O)c3ccccc3[N+](=O)[O-])CC1)oc1ccccc12 (configuration not stated) | 5.86µM* | -8.2% | -2.0% | nt | ? | -14.3%
COc1ccc(-c2nn3c(-c4ccco4)nnc3s2)cc1OC | -3.4% | ? | -3.3% | ? | -5.6% | 59.1%
COc1cccc(N2CCN(C(=O)CCc3nnc4ccc(N5CCOCC5)nn34)CC2)c1 | 11.7µM* | ? | 2.0% | -3.3% | 1.8% | 48.2%
O=C(CSc1ccccc1Cl)c1ccco1 | 37.0% | 44.7µM* | -5.5% | 52.2% | -16.5% | -29.4%
Cc1cc(OC(=O)c2ccc(Cl)cc2Cl)nc(C)n1 | 37.0% | 56.2µM* | 2.0% | 5.5% | -3.1% | -11.2%
CCOc1ccccc1NC(=O)Cn1nc(-c2ccco2)ccc1=O | -2.9% | 15.8µM* | -0.6% | ? | -12.1% | -34.5%
CC(C)OC(=O)c1nn2c(C(F)(F)F)cc(-c3ccc(Br)o3)nc2c1Br | 32.9% | 20µM* | 7.1% | -7.2% | ? | -22.8%
CCCNC(=S)N1CCN(C(c2ccccc2)c2ccccc2)CC1 | ? | 0.3% | -8.7% | ? | -6.7% | -46.9%
COc1ccccc1N(C(=O)CCl)c1cn(C(C)=O)c2ccccc12 | ? | 3.16µM* | -1.3% | ? | -0.7% | 42.4%
COc1ccc(O)c(-c2cc(-c3cccc(Br)c3)n[nH]2)c1 | ? | 1.7%[11.4 µM] | -21.8% | nt | -9.2% | 2.24µM*
COc1ccc(OCC(=O)Nc2cc(-c3nn(C)c(=O)c4ccccc34)ccc2N2CCOCC2)cc1 | 5.86µM* | 3.6% | 0.0% | ? | 2.0% | -9.5%
C#CCOCCOCCOCCNc1nc(N2CCN(C(=O)CCCCCCCCCCNC(=O)[C@H](CCCN=C(N)N)n3cc(C[C@@H](C)CC)nn3)CC2)nc(N2CCN(C(=O)CCCCCCCCCCNC(=O)[C@@H]([C@H](C)CC)n3cc(CCCCCN)nn3)CC2)n1 | 8.28µM* | ? | 1.2% | 3.29µM* | -12.4% | 188.9%
C=CCc1c(C)[nH]c2ccc(C)cc2c1=O | nt | -23.0% | -4.7% | 1.47µM* | -3.2% | -12.9%
CN1CCc2c(n(CC(O)CNCc3ccccc3)c3ccccc23)C1=O (configuration not stated) | 19.8% | -0.1% | -0.7% | -12.6% | 4.7% | -3.2%
CCCc1cc(NCCN(C)C)n2c(nc3ccccc32)c1C#N | -24.1% | 2.8% | -2.4% | 0.0% | -3.9% | -13.4%
COC(=O)c1[nH]c2cccc(Cl)c2c1NC(=O)CN(C)C1CCCCC1 | 8.28µM* | -4.5% | -12.1% | ? | 0.8% | 103.3%
Nc1nonc1N/N=C/c1c(O)ccc2ccccc12 | 21.0% | 4.0% | -2.2% | -10.8% | -10.3% | -32.9%
